Shown are actives, neighbours in structure and some others; about 12% of the full set was active somewhere.
L3MBTL1 block – inhibitors of human L3MBTL1 | actives 0.66% (n = 230,000) | Potency, µM (highest dose often 57.1 µM), for the others: top-dose activity, negative = inhibition, actives largely listed as inhibitors | AlphaScreen L3MBTL1–H3K9me1 peptide binding | AID 485360 | Q9Y468; further: on the % scale 0 is the no-effect control and ±100 the full control effect; nearly all actives have a fitted effect of over 60% in size
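AlphaScreen proximity signal between nickel-chelate acceptor and streptavidin donor beads (final 10 ug/mL) reports binding of 50 nM L3MBTL1 to 75 nM biotin-H3 K9me1 peptide; complex incubated with compounds 30 min at room temperature; cefsulodin titration as control.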
HP1b binding inh – blocks HP1-beta chromodomain binding to methylated histone tails. AlphaScreen HP1-beta / biotin-H3K9me3 peptide binding. AID 540317. actives 0.56% (n = 390,000). Potency, µM (highest dose often 114 µM), for inactives: at the highest dose activity change, negative = inhibition, usual class: inhibitors; further: nearly all actives have a fitted effect of over 70% in size
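HP1-beta protein (50 nM final) preincubated 30 min at room temperature with biotinylated H3(1-18)K9me3 peptide (50 nM) in PBS pH 7.4, 0.01% Tween-20, then compound added for 30 min. AlphaScreen streptavidin donor/nickel chelate acceptor beads (10 ug/mL final), 30 min dark, luminescence read.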
BAZ2B block – inhibitors of human BAZ2B bromodomain; AlphaScreen BAZ2B-H3K14Ac peptide displacement; Potency, µM (series often up to 114 µM), for inactives: at the top dose activity change, negative = inhibition, usual class: inhibitors; actives 4.4% (n = 360,000); further: on the % scale 0 is the no-effect control and ±100 the full control effect; nearly all actives have a fitted effect of over 60% in size
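In this displacement format the biotinylated H3(5-23) peptide acetylated at Lys14 serves as ligand at 50 nM, with BAZ2B at 50 nM in PBS pH 7.4 containing 0.01% Tween-20. Donor and acceptor beads are 10 ug/mL final.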
JMJD2A Tudor inh – blocks the human JMJD2A Tudor domain; O75164; AlphaScreen JMJD2A-Tudor / H3K4me3 peptide binding; Potency, µM (titrated, usually from 114 µM), for inactives: at the highest dose activity change, negative = inhibition, usual class: inhibitors; actives 4.4% (n = 390,000); AID 504339; further: on the % scale 0 is the no-effect control and ±100 the full control effect; nearly all actives have a fitted effect of over 50% in size
Target sequence (O75164 whole entry, looked up, the tested form may be a part): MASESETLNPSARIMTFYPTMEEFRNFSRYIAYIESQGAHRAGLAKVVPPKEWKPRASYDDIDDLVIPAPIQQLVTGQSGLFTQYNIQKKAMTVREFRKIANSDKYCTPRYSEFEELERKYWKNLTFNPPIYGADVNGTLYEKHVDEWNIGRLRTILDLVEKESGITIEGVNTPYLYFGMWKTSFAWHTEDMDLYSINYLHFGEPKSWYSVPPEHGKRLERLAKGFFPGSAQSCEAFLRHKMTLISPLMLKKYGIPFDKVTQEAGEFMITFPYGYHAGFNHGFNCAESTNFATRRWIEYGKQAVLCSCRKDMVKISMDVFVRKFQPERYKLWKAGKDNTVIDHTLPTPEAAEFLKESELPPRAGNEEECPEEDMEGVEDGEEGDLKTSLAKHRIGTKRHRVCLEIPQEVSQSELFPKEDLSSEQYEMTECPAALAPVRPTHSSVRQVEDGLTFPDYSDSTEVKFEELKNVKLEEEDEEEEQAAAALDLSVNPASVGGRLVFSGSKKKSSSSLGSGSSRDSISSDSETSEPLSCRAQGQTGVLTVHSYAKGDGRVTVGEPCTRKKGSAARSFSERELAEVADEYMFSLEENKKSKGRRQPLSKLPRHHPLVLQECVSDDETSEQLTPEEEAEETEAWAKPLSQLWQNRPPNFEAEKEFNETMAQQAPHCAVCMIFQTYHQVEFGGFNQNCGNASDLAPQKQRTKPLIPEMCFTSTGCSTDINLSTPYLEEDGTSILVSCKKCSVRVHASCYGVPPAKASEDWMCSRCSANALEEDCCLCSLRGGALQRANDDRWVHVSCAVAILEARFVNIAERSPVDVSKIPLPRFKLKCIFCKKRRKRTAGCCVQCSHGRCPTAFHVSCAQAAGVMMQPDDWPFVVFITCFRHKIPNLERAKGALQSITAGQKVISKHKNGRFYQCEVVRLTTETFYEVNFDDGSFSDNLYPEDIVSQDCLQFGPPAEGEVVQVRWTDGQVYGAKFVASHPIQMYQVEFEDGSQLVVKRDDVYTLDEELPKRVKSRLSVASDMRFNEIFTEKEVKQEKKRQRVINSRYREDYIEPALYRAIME
G9a inh – blocks human histone lysine methyltransferase G9a. G9a H3K9 monomethylation, AlphaScreen, 2 h. Potency, µM (series often up to 102 µM), for the others: at the highest dose activity, negative = inhibition, actives largely listed as inhibitors. actives 8.8% (n = 350,000); further: on the % scale 0 is the no-effect control and ±100 the full control effect; nearly all actives have a fitted effect of over 75% in size
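Readings reflect AlphaScreen signal from monomethyl-H3K9 antibody detection. HMT at 20 nM; substrate b-H3K9 500 nM; cofactor SAM 20 uM; 2 h RT reaction; compounds tested as titrations in qHTS with 15 min preincubation.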
Sfp PPTase inh – blocks B. subtilis Sfp PPTase activity; Q9F4F7; Biochemical Sfp PPTase activity, qHTS; Potency, µM, for inactives: largest response in the series, negative = inhibition, usual class: inhibitors; actives 3.5% (n = 310,000);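 further: the enzyme is Sfp with the accession as filed and its product quenches rhodamine fluorescence; 0% = enzyme reaction without inhibitor and -100% = no enzyme wells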
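Fluorescence-quenching assay: 15 nM Sfp-PPTase preincubated 15 min at room temperature with compound, then 5 uM rhodamine-CoA and 12.5 uM BHQ-2-labelled YbbR peptide added. Fluorescence (ex 525/em 598 nm) read at start and after 30 min; difference gives rate.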
* = called active by the depositor; ? = inconclusive; . = no result shown; [ ] = another dose, or the depositor's remark. The call rests on the fitted dose curve; in most records, active means well fitted curve in the direction sought with a large enough effect; inconclusive means small, poorly fitted or top-dose-only effect, or another doubt; inactive means no such curve, though single readings can be large; an effect the other way counts as inactive or inconclusive. Potency means the concentration at half of the fitted maximal effect.

SMILES	L3MBTL1 block	HP1b binding inh	BAZ2B block	JMJD2A Tudor inh	G9a inh	Sfp PPTase inh
Cc1nn(CCC(=O)NCc2cccc(Br)c2)c(=O)c2nn(-c3ccccc3)c(C)c12	.	14.0%	-38.9%	-15.5%	-18.8%[59 µM]	.
CCOC(=O)c1c(CN2CCOCC2)n(-c2ccccc2)c2cc(Br)c(O)c(CN(C)C)c12	-3.2%	-20.3%	-4.8%	?	?	4.7%
O=C(CN1CCOCC1)OCCCc1ccccc1	.	73.5%	10.2%	-8.4%	-49.7%[2.33 µM]	-1.2%
CCOC(=O)Nc1ccc2c(c1)Nc1ccccc1S2	-27.6%	-42.1%	28.2µM*	39.8µM*	8.91µM*	5.8%
Cc1ccc(NC(=S)NCc2ccc3[nH]c4c(c3c2)CCCC4)cc1	?	?	35.5µM*	50.1µM*	44.7µM*	9.3%
CCOC(=O)CN1C(=O)N[C@H](c2ccc(Br)cc2)C(C(C)=O)=C1C	-12.8%	24.7%	-23.9%	-27.5%	44.7µM*	?
O=C(CSc1nc2ccsc2c(=O)n1CC1CCC(C(=O)O)CC1)c1ccc(Cl)cc1 (configuration not stated)	.	-19.1%	.	79.4µM*	56.2µM*	-16.5%
CC1(C)Cc2c(sc(NC(=O)C(=O)N3CCCC3)c2C(N)=O)CO1	.	25.3%	-34.2%	-33.6%	50.1µM*	-28.8%
Cc1ccc2c(CC(=O)Nc3ccc(S(=O)(=O)N4CCC(C)CC4)cc3)coc2c1	.	21.8%	?	-11.8%	?	.
CCOC(=O)c1c(NC(=O)COc2ccccc2OCC)sc2c1CC(C)(C)NC2(C)C	-9.7%	-6.6%	-3.5%	-33.1%	?	.
Cc1c(C(=O)O)cccc1-c1ccc(/C=C2\SC(=O)NC2=O)o1	-1.4%	17.1%	-6.5%	-27.6%	.	-9.5%
CCOC(=O)c1c(CSc2ccccc2)n(C)c2cc(Br)c(O)c(CN(C)C)c12	-19.9%	?	?	?	39.8µM*	-17.9%
CCN(CC)c1ccc(NC(=O)CCCCC(=O)Nc2ccc(N(CC)CC)cc2)cc1	.	7.7%	.	-30.6%	.	.
COc1ccc(CC(=S)NCCc2ccccc2)cc1	5.2%[2.29 µM]	?	-24.4%	-13.4%	1.0%[0.501 µM]	14.1µM*
Cc1ccccc1C(=O)N1CCC(C(=O)Nc2ccccc2Cl)CC1	.	24.6%	2.3%	1.4%	30.6%	2.4%
Cc1ccc(C)c(S(=O)(=O)N2CCN(C(=O)CN3C(=O)C4CC=CCC4C3=O)CC2)c1 (configuration not stated)	2.0%	-1.9%	3.9%	-4.1%	50.1µM*	.
c1ccc(-c2cncn2-c2ccccc2)cc1	-24.0%	-4.6%	50.1µM*	?	2.0%[2.33 µM]	.
Cc1ccc(-c2cc3ncc4c(n3n2)-c2cc(Cl)ccc2OC4)cc1	.	45.5%	2.1%	-10.4%	29.8%[59 µM]	.
O=C(Oc1ccc(=O)n(-c2ccccc2)n1)c1ccc(F)cc1	0.3%	75.0%	-26.8%	-5.2%	?	2.5%
C/C(=N\Nc1nc2ccccc2c(=O)n1O)c1ccco1	.	?	-4.5%	?	79.4µM*	79.4µM*
O=C(O)c1cccc(C(=O)O)c1Br	-0.7%	4.0%	?	89.1µM*	8.9%	12.2%
Cc1ccc(S(=O)(=O)Oc2ccccc2/C=C2\SC(=O)NC2=O)cc1	-5.9%	24.6%	?	-17.5%	50.1µM*	17.5%
COc1ccc2[nH]c(C(=O)O)c(NS(=O)(=O)c3ccc(F)cc3)c2c1	.	45.3%	-18.8%	-15.8%	?	10.2%
Nc1c(C(=O)Nc2cccc(C(=O)O)c2)sc2nc3c(cc12)CCCC3	.	34.5%	-3.6%	-23.5%	44.7µM*	20.3%
COc1ccc(C(=O)Oc2c(OC)cc(C(=S)N3CCOCC3)cc2OC)cc1	-3.6%	15.0%	-29.6%	-18.3%	44.7µM*	-4.4%
SMILES	L3MBTL1 block	HP1b binding inh	BAZ2B block	JMJD2A Tudor inh	G9a inh	Sfp PPTase inh
CCC(=O)N1c2ccccc2CC1C(=O)NCCc1ccccc1 (configuration not stated)	.	4.3%	-1.4%	-18.5%	24.6%[59 µM]	.
Cn1c(=O)[nH]c(=O)c2c1nc(N1CCCC1)n2CC(O)COc1ccccc1 (configuration not stated)	.	17.8%	8.6%	-15.9%	-13.5%	-19.6%
COc1ccc(-c2nc3cnc(Nc4ccccc4)nc3n(CCC#N)c2=O)cc1	.	.	.	.	-4.3%[12.7 µM]	12.6%
Cc1cnc(NC(=O)Nc2ccc(Cl)cc2)s1	.	22.2%	15.6%	-9.7%	50.1µM*	9.5%
S=C(c1ccc(-c2ccc(Cl)cc2Cl)o1)N1CCCCC1	-19.3%	-41.7%	22.4µM*	?	?	56.2µM*
COc1ccc(/C(C)=N/Nc2ccc(C(=O)O)cc2)cc1OC	-1.5%	46.5%	-1.4%	-10.3%	?	12.4%
CN1CCCN=C1/C=C\c1cccs1	.	.	.	.	5.2%[21.5 µM]	27.7%
O=C(O)CC(c1cccc(Cl)c1)n1cccc1 (configuration not stated)	.	0.7%	-4.7%	89.1µM*	-17.4%	-10.4%
CCCCn1c(N)c(N(CC(C)C)C(=O)C2CCC2)c(=O)[nH]c1=O	2.7%	30.6%	-2.4%	12.1%	14.7%[12.7 µM]	.
CCOc1ccc(-n2c(=O)c3c(C)c(C)sc3n(CC(=O)N(CC)Cc3ccccc3)c2=O)cc1	.	53.1%	3.8%	-8.5%	-6.5%[59 µM]	.
CC(=O)c1ccc(C2C=CC(O)C(CO)O2)cc1 (configuration not stated)	.	.	.	.	.	6.4%
COc1ccc(Nc2cc(C(=O)NCCCN(C)C3CCCCC3)c3ccccc3n2)cc1	.	?	.	?	-35.0%[59 µM]	.
O=C(O)c1ccccc1O	14.8%	37.2%	10.4%	-3.6%	18.6%[59 µM]	12.3%
Cc1ccc(-n2c(C)c([N+](=O)[O-])c3ccc(O)cc32)cc1	2.8%	.	-4.4%	.	50.1µM*	17.8µM*
CCCCOc1ccc(-c2nc(=S)[nH][nH]2)cc1	.	2.6%	-7.3%	-19.0%	1.26µM*	-5.8%
C#CCOCCOCCOCCNc1nc(N2CCN(C(=O)[C@H](CCCCN)n3cc(CCC(=O)O)nn3)CC2)nc(N2CCN(C(=O)[C@H](Cc3ccc(O)cc3)n3cc(CCO)nn3)CC2)n1	.	16.6%	.	-14.5%	.	.
O=C(CC(C(=O)O)c1ccc(Cl)cc1)c1ccc(Br)cc1 (configuration not stated)	.	12.5%	2.3%	-5.4%	-5.6%	20.9%
CC(NC(=O)C1CCC1)c1ccc2c(c1)OCO2 (configuration not stated)	.	23.8%	9.8%	-6.6%	15.6%[12.7 µM]	12.5%
COc1cccc(/C=C2\SC(=S)N(CCCC(=O)N3CCCCC3)C2=O)c1	.	?	11.2µM*	39.8µM*	25.1µM*	-16.4%

Screens (PubChem)
